Source: PubChem BioAssay (NCATS)
Results filed as inconclusive are left out. Entries that show only a call come without a potency. Activity calls are given as the source filed them. Calls follow the shape of the dose curve; as a rule, active = well fitted inhibition curve with a large enough effect; inconclusive = small, poorly fitted or top-dose-only effect; inactive = no such curve, though single readings can be large or run the other way. Where a SMILES comes first, the peptide text is derived from it. The star is where a group is joined. AFC = O=c1cc(C(F)(F)F)c2ccc(N*)cc2o1

Legend:
[1] = system: Zika virus NS2B-NS3 protease (unlinked complex); assay: Primary screen GU Rhodamine qHTS for Zika virus inhibitors: Unlinked NS2B-NS3 protease assay (AID 1347159); also: nearly all actives have a fitted effect of over 60% in size
Summary of the method: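 Enzyme 25 nM in Tris-HCl pH 8.0 + 0.01% Tween 20; compounds up to 114 microM, 15 min RT dark; + Rhod110 substrate 1.5 microM; read t0 and 15 min; delta fluorescence → % inhibition → 4-parameter Hill fit.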

[2] = system: Zika virus NS2B-NS3 protease (linked construct); assay: Primary screen NINDS Rhodamine qHTS for Zika virus inhibitors (AID 1347160); also: nearly all actives have a fitted effect of over 55% in size
Summary of the method: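 Enzyme (25 nM, linked NS2B-NS3) was preincubated 15 min with compound in 10 mM Tris-HCl pH 8.0, 0.01% Tween 20. Rhodamine110 substrate (1.5 microM) was then added and fluorescence read at start and after 15 min.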
Potency is read from the fitted curve at half-maximal effect.

SMILES	Potency [1]	Potency [2]
CC(C)(OC1OC(CO)C(O)C(O)C1O)C1CCC(O)(CO)C2CC(O)C(C)(O)C2C1 (stereo not drawn)	inactive	inactive
COc1ncc(-c2ccc3c(Nc4cc(Oc5cc(F)cc(F)c5)cc(C(=O)O)c4)c(S(=O)(=O)NC4CC4)cnc3c2)c(OC)n1	8.91 µM (active)	14.1 µM (active)
CC1(CCC(=O)O)C(=O)C=CC23CC4CC(OC4(C)C2O)C13 (stereo not drawn)	inactive	inactive
NC(Cc1c[nH]c2ccccc12)C(=O)NC(CCC(=O)O)C(=O)O (stereo not drawn)	inactive	inactive
OCC1OC(Oc2cc(O)c3c(c2)OC(c2ccc(O)cc2)C(O)C3)C(O)C1O (stereo not drawn)	inactive	inactive
C=C1[C@H]2CC[C@]3(O)[C@@](CC[C@@H]4[C@](C)(C(=O)O)CCC[C@]43C)(C2)[C@H]1OC(=O)/C(C)=C\C	inactive	inactive
CC1C(=O)CC2C3C(O)CC(C(=O)O)C12CC3(C)C (stereo not drawn)	inactive	inactive
COC(=O)C1=CO[C@@H](O[C@@H]2O[C@H](COC(=O)/C=C/c3cc(OC)c(O)c(OC)c3)[C@@H](O)[C@H](O)[C@H]2O)[C@@H]2C(CO)=CC[C@H]12	inactive	inactive
CC12CCC3c4ccc(O)cc4CCC3C1CCC2OC1OC(C(=O)O)C(O)C(O)C1O (stereo not drawn)	inactive	inactive
COC1CC(=O)CCC(C)OC(=O)CC1O (stereo not drawn)	inactive	inactive
CC/C=C\C[C@H]1C(=O)C=C[C@@H]1CCCCCCCC(=O)O	35.5 µM (active)	inactive
O=c1ccn([C@@H]2O[C@H](CO)[C@@H](O)[C@H]2O)c(=O)[nH]1	inactive	inactive
C=C(C)C(=O)O[C@H]1C[C@@](C)(OC(C)=O)[C@@]2(O)CC[C@@](C)(O)[C@H](OC(C)=O)[C@@]23OC(=O)C(COC)=C13	inactive	inactive
CCOc1cc2ncc(C#N)c(Nc3ccc(OCc4ccccn4)c(Cl)c3)c2cc1NC(=O)/C=C/CN(C)C	inactive	inactive
C=CC(C)(C)C1(CC2NC(=O)C3CCCN3C2=O)C(=O)Nc2cc3c(cc21)C=CC(C)(C)O3 (stereo not drawn)	inactive	inactive
CC(=O)O[C@H]1[C@H](Oc2ccccc2COC(=O)C2(O)C=CCCC2=O)O[C@H](CO)[C@@H](O)[C@@H]1O (stereo partly drawn)	inactive	inactive
N#CCc1ccc(O)cc1O[C@@H]1O[C@H](CO)[C@@H](O)[C@H](O)[C@H]1O	inactive	inactive
COc1ccc(C)c2sc(NC(=O)c3ccncc3)nc12	inactive	inactive
C=C1CC[C@@H]2[C@](C)(CC[C@H](O)[C@@]2(C)CCC=C(C)C)[C@@H]1Cc1c[nH]c2ccccc12	inactive	inactive
NCc1c[nH]c(=S)n1C1CCc2c(F)cc(F)cc2C1 (stereo not drawn)	inactive	inactive
CC(C)(O)c1ccc2c(c1)C(O)CC1C(C)(C(=O)O)CCCC21C (stereo not drawn)	inactive	inactive
C[C@@H]1CC[C@H]2C(C)(C)[C@H](O)[C@H](O)C[C@]2(C)[C@@]12Cc1c(O)cc3c(c1O2)CNC3=O	inactive	inactive
C=CC1C(O[C@@H]2O[C@H](CO)[C@@H](O)[C@H](O)[C@H]2O)OC=C(C(=O)OC)C1CC(=O)O (stereo partly drawn)	inactive	inactive
COc1cc(/C=C/CO)ccc1O[C@@H]1O[C@H](CO)[C@@H](O)[C@H](O)[C@H]1O	inactive	inactive
C=C(C)C(C)C1OC23CC4(CO2)C(CCC2C5(C)CCC(OC6OCC(O)C(OC7OC(CO)C(O)C(OC8OCC(O)C(O)C8O)C7O)C6OC6OC(CO)C(O)C6O)C(C)(C)C5CCC24C)C3C(C)(O)C1OC(C)=O (stereo not drawn)	inactive	inactive
O=C(OCC12OC1C=CC(OC(=O)c1ccccc1)C2O)c1ccccc1 (stereo not drawn)	inactive	inactive
CC(=O)O[C@@H]1[C@@H](OC(=O)/C=C/c2ccccc2)[C@H](C)O[C@@H](O[C@H]2[C@@H]3C=CO[C@@H](O[C@@H]4O[C@H](CO)[C@@H](O)[C@H](O)[C@H]4O)[C@@H]3[C@@]3(CO)O[C@@H]23)[C@@H]1OC(C)=O	inactive	inactive
C=C1C(O[C@@H]2O[C@H](CO)[C@@H](O)[C@H](O)[C@@H]2O)CC2C(C)(C)C(O)CCC2(C)C1CC/C(C)=C\CO (stereo partly drawn)	inactive	inactive
CC(=O)N[C@@H](CC(C)C)C(=O)N[C@@H](CCC(=O)O)C(=O)N[C@@H](CCC(=O)O)C(=O)N[C@@H](CC(=O)O)C(=O)Nc1ccc2c(C(F)(F)F)cc(=O)oc2c1 (Ac-LEED-{AFC})	inactive	inactive
